# Measured values from PubChem BioAssay AID743172 (National Center for Advancing Translational Sciences (NCATS), 2013).
# Results filed as inconclusive are left out. Active and inactive are the calls of the source. Calls follow the shape of the dose curve; as a rule, active = well fitted activation curve with a large enough effect; inconclusive = small, poorly fitted or top-dose-only effect; inactive = no such curve, though single readings can be large or run the other way.
# Assay: Extended Characterization of HPGD Inhibitors: PGE2 Assay in LNCaP Cells
# Conditions: PGE2 HTRF level, 16 h
# Source text: The central role of HPGD is to inactivate prostaglandins such as prostaglandin E2 (PGE2) or prostaglandin D2 (PGD2). These prostaglandins are involved in a number of processes, including inflammation, differentiation, and cellular signaling, which makes HPGD an important target for pharmacological intervention. A number of prostaglandins of particular biological interest have been identified as substrates of HPGD. […] Over-production of PGE2 has been reported to promote tumor-associated neovascularization, cell proliferation, and tumor growth. […] In this orthogonal assay, we set out to measure if compounds were able to increase PGE2 production NIH Chemical Genomics Center [NCGC] NIH Molecular Libraries Probe Centers Network [MLPCN] MLPCN Grant: MH084681 Assay Submitter (PI): Structural Genomics Consortium
# A549 cells, LNCaP cells or media were dispensed in 384-well plates (ProxiPlate-384 Plus, PerkinElmer, Shelton, CT) at 5,000 cells/9.9 uL/well using a CappAero384 multichannel pipette (Odense, Denmark). Separately on the plate, 10 uL of PGE2 calibration standards at a starting assay concentration of 5,000 pg/mL (1:2 dilution, 12-points, n = 1, prepared in media, Cisbio, Bedford, MA) were dispensed. Compounds (100 nL, final concentration range from 41.9 nM to 100 uM) were transferred using an ATS Acoustic Liquid Dispenser (EDC Biosystems, Fremont, CA). After being mixed using an automated liquid handler (CyBio, Jena, Germany), samples were incubated (37 deg C, 5% CO2, under a humidified atmosphere) for 16 hours. PGE2 labeled conjugates were added to each well, first 5 uL of PGE2-d2, followed by 5 uL of anti-PGE2-cryptate, centrifuged (1,500 rpm, 15 sec) and incubated (RT, protected from light) for 5 hours. Time-resolved fluorescence intensity (320 nm excitation, 615 and 665 nm emission) was measured using an Envision plate reader (PerkinElmer). Data was expressed as the ratio of 665 nm/615 nm emissions. Concentration (pg/mL) of samples were calculated from a 4-parameter logistic calibration curves of the PGE2 standards.
row,Compound,Potency
1,Cc1cc(-c2nnc3n2CCCCC3)c(C)n1-c1ccc(Cl)cc1,2220 nM (active)
2,Cc1cc(-c2nnc3n2CCCCC3)c(C)n1-c1cccnc1,4430 nM (active)
3,Cc1cc(-c2nnc3n2CCCCC3)c(C)n1-c1ccc(C(C)(C)C)cc1,2220 nM (active)
4,COc1ccc(-n2c(C)cc(-c3nnc4n3CCCCC4)c2C)cc1,2800 nM (active)
